The whole screen tested about 69,000 compounds, of which about 8,600 (12%) showed an effect of 50% or more. Only a selection was taken, and strong results are over-represented in it overall.
These compounds were tested on Plasmodium berghei (assay: Screen against P. berghei liver stage (PbLuc), transformed with Luciferase, at 10uM). Conditions: tested at 10 uM.
Assay type: functional, HepG2
In the case of `CC(C)CC(=O)N1CC[C@@H]2[C@H](CC1)N(Cc1cccnc1)CCS2(=O)=O`, the INHIBITION is reported as 20.4%.
For `O=C(c1ccc(O)nc1)N1CCC(Nc2cccnn2)CC1`, the INHIBITION was 29.4%.
In the case of `CC(C)(O)c1cn(C2CCN(c3ncccc3Cl)CC2)nn1`, the INHIBITION is reported as 25.7%.
`CCC[C@@H]1CN(S(=O)(=O)c2ccc(C)c(F)c2)C[C@H]1N(C)C` was tested, and the INHIBITION was 37.8%.
Work on `NC(=O)c1ccc2c(c1)nc1n2CCN(Cc2ccco2)C1` yielded an INHIBITION of -7.9%.
For `CC(C)CN1CCc2[nH]cnc2C12CCN(C(=O)c1cc[nH]n1)CC2`, the INHIBITION was 48.5%.
With `CCC(=O)c1ccc(OCC(=O)NC(C)c2nnn[nH]2)cc1` (stereo not drawn) the INHIBITION was -47.9%.
`CCC(C)Sc1nncn1-c1ccc(OC)nc1` (stereo not drawn) gave an INHIBITION of -30.5%.
With `CCOCC(=O)NCCCn1ccnc1-c1ccccc1` the INHIBITION was 16.5%.
`COCCN(C)C(C)c1cccc(S(N)(=O)=O)c1` (stereo not drawn) showed an INHIBITION of -29.8%.
For `Clc1ccccc1-c1nnc(CN2CCCC2Cn2cncn2)o1` (stereo not drawn), the INHIBITION was 27.4%.
`CC(C)C(NC(=O)NCC1CC1)c1nnc2n1CCC2` (stereo not drawn) was tested, and the INHIBITION was 43.4%.
`COCCN1CCc2cc(C(=O)N(C)C)c(NCC3CC3)nc2CC1` gave an INHIBITION of -27.9%.
With `Fc1ccc2c(c1)C1(CCNCC1)CC2OCC1CC1` (stereo not drawn) the INHIBITION was -5.63%.
`COCC(C)NC(=O)c1cncc(Br)c1` (stereo not drawn) gave an INHIBITION of -26.4%.
`CN(Cc1ccc(-n2cccn2)cc1)Cc1cnc(N(C)C)nc1` showed an INHIBITION of 37.4%.
Work on `CC(C)CC(=O)NCC(O)c1c(F)cccc1F` (stereo not drawn) yielded an INHIBITION of 21.8%.
`CCNc1cc2c(nn1)CCN(C(=O)Cc1ccc(C)nc1)C2` showed an INHIBITION of -42.1%.
Compound `CC(C)Cc1nc(OCC#N)c(C#N)c2c1CCC2` has an INHIBITION of 44.9%.
For `COCCC(=O)N1CCC2(CC1)CN(S(C)(=O)=O)Cc1ccccc1O2`, the INHIBITION was -0.66%.
`CC(C)(C)OC(=O)N1CCCN1C(=O)c1cccc(F)c1F` was tested, and the INHIBITION was 31.9%.
In the case of `Cc1cc(NCc2cc(C)oc2C(F)(F)F)n2nc(C)cc2n1`, the INHIBITION is reported as 79.2%.
For `OCCOc1cc(F)ccc1NCc1nc(-c2cccs2)no1`, the INHIBITION was 12.8%.
Compound `CC(C)CN(CC(F)(F)F)S(=O)(=O)c1cc(C(N)=O)n(C)c1` has an INHIBITION of -36.4%.
`CNc1nc(N2CCN(CC=C(C)C)C(CCO)C2)nc2c1CCC2` (stereo not drawn) was tested, and the INHIBITION was 68.6%.
Compound `CN(C)CC1CN(Cc2ccc(F)cc2)Cc2nccn2C1` (stereo not drawn) has an INHIBITION of 24.1%.
`Cc1ccnc(C(Nc2nccc(-c3ccc(C)nc3C)n2)C2CC2)c1` (stereo not drawn) was tested, and the INHIBITION was 41.3%.
For `c1ccc(-c2nnc([C@H]3CCN(C4CCOCC4)C3)o2)cc1`, the INHIBITION was 18.4%.
`O=C(CCn1ccnc1)N1CCCC(n2cncn2)C1` (stereo not drawn) was tested, and the INHIBITION was 49%.
With `O=C(COc1ccc(Cl)cc1Cl)N1CCCSCC1CN1CCOCC1` (stereo not drawn) the INHIBITION was 60.1%.
`O=C1CCCN1c1cccc(CNCc2nc(-c3ccco3)no2)c1` gave an INHIBITION of -8%.
For `COc1cccc(OCC(=O)N2CCCSCC2CN2CCOCC2)c1` (stereo not drawn), the INHIBITION was 44.9%.
With `Cc1cc(C)c(C(=O)N2CCOCC2c2c(C)nn(C)c2C)o1` (stereo not drawn) the INHIBITION was -79.1%.
With `Cc1ccc(N2CCCN(C(=O)C3CCCO3)CC2)nn1` (stereo not drawn) the INHIBITION was -72.5%.
`CC(C(=O)Nc1ccc(Cl)cn1)N1CCc2nn(C)c(=O)cc2C1` (stereo not drawn) showed an INHIBITION of 6.23%.
For `Cc1ccc(C(=O)N2CCCn3nc(CCC(=O)O)cc3C2)cc1Cl`, the INHIBITION was 52.5%.
In the case of `CNc1nc(N2CCC3(CCCNC3=O)C2)nc2c1CCC2` (stereo not drawn), the INHIBITION is reported as -7.17%.
With `Cc1noc(C)c1CN1C(=O)[C@@H]2CC[C@H]1CN(Cc1cccc(O)c1)C2` the INHIBITION was -77.6%.
Compound `COc1ncccc1NC(=O)NCC1CC1` has an INHIBITION of 12.2%.
Compound `Nc1cc2c(nn1)CCN(C(=O)Cc1ccc3c(c1)CCCC3)C2` has an INHIBITION of 8.4%.
For `CC(C)n1cc(-n2cc3nc(N4CCOCC4)[nH]cc-3c2=O)cn1`, the INHIBITION was 5.18%.
For `Cc1nc(C)n(CC2CCCN(CC(=O)Nc3ccncc3)C2)n1` (stereo not drawn), the INHIBITION was -0.15%.
`CCn1cnnc1CNC(=O)N1CCN(CCc2ccccc2)CC1` showed an INHIBITION of 23.4%.
For `COC(=O)C1CCN(C(=O)c2cc(Br)ccc2-n2cnnn2)CC1`, the INHIBITION was 53.8%.
In the case of `CC(C(=O)N1CCN(Cc2ccncc2)CC1)n1cncn1` (stereo not drawn), the INHIBITION is reported as 4.25%.
Compound `Cc1ccnc(NC(=O)C2CCN(CCCn3ccnc3C)CC2)c1` has an INHIBITION of 44.3%.
In the case of `CCOCCNCc1cc(O)c2cc(C)ccc2n1`, the INHIBITION is reported as 53.3%.
Compound `CCNS(=O)(=O)c1ccc(C)c(C(=O)N(C)Cc2ccccc2C)c1` has an INHIBITION of 67.3%.
`CN(C)CCNC(=O)CCC1CCN(C(=O)c2ccc(O)cn2)CC1` showed an INHIBITION of 26.8%.
`NC(=O)N1CCCC(C(=O)Nc2cccc(Cl)c2)C1` (stereo not drawn) gave an INHIBITION of 37.5%.
In the case of `Cc1cccc(CN2C(=O)CCC23CCN(Cc2nccn2C)CC3)n1`, the INHIBITION is reported as 37.2%.
`CC(C)n1nnc(CC(=O)NCC2(c3ccccc3F)CCOCC2)n1` gave an INHIBITION of 27.05%.
`Cc1ccc2cc(C(=O)N3CCN(C(=O)N(C)C)CC3)ccc2n1` was tested, and the INHIBITION was 70.3%.
`COc1cc(C2c3c(n[nH]c3C)N=C3COC(=O)C32)cc2c1OCO2` (stereo not drawn) was tested, and the INHIBITION was 58.1%.
`CN1CCN(C2CCN(Cc3nc(-c4ccoc4)no3)CC2)C1=O` was tested, and the INHIBITION was 59.4%.
`CN(Cc1cn2c(n1)CN(C(=O)c1ccc[nH]1)CC2)Cc1ccco1` gave an INHIBITION of 7.31%.
In the case of `CN(Cc1cccc(-n2cccn2)c1)c1cc(N2CCCC2)nc(N)n1`, the INHIBITION is reported as 93.9%.
`COc1cccc(CN2CCC3(CCN(C(=O)C4CC=CC4)CC3)C2)c1` gave an INHIBITION of 21.3%.
Compound `CS(=O)(=O)N1CCCC(Cc2ccnc3ccncc23)CC1` (stereo not drawn) has an INHIBITION of 19.6%.
`NCC1CCC2(CCN(C(=O)c3ccccn3)CC2)CO1` (stereo not drawn) was tested, and the INHIBITION was 38.5%.
In the case of `Cc1noc([C@@H]2C[C@H]3OCC[C@H]3N(S(=O)(=O)c3ccccc3)C2)n1`, the INHIBITION is reported as -5.08%.
`COc1ccsc1C(=O)NC1CCN(c2ccc(C#N)cc2)CC1` was tested, and the INHIBITION was 52.6%.
In the case of `Cc1nc(CSCCC(=O)NCc2ccncc2)cs1`, the INHIBITION is reported as -4.94%.
For `CC(C)CN1CCS(=O)(=O)[C@@H]2CCN(S(=O)(=O)C3CC3)CC[C@@H]21`, the INHIBITION was 12.1%.
Compound `Cc1csc(NC(=O)c2cnc(C3CCCN3)cn2)n1` (stereo not drawn) has an INHIBITION of 80.9%.
`CO[C@H]1CCN(S(=O)(=O)c2cn(C)cn2)[C@H]1Cc1cnn(C)c1` gave an INHIBITION of 10.8%.
`CCN(C)C(=O)c1ccc(N(C)Cc2cc(-c3cccnc3)no2)nc1` was tested, and the INHIBITION was 34%.
Work on `CC(C)c1csc(C2CCCN(C(=O)Cn3ccccc3=O)C2)n1` (stereo not drawn) yielded an INHIBITION of 9.25%.
For `Cn1cnnc1S(=O)(=O)C1CCN(S(=O)(=O)c2ccc(F)c(Cl)c2)CC1`, the INHIBITION was 81.9%.
`COc1ccc(C2c3c(n[nH]c3C)N=C3COC(=O)C32)cc1OC` (stereo not drawn) was tested, and the INHIBITION was -2.37%.
With `CNC(=O)C1(c2cnccn2)CCCN1C(=O)c1ccc(OC)cc1` (stereo not drawn) the INHIBITION was 20.8%.
Work on `CCC(C)N(C)CCNC(=O)c1ccccc1OCCOC` (stereo not drawn) yielded an INHIBITION of 8.64%.
`CC(C)CNC(=O)CNC(=O)c1nc(Cc2c(Cl)cccc2Cl)no1` showed an INHIBITION of 41%.

— ChEMBL document CHEMBL4513216, “Probing the Open Global Health Chemical Diversity Library for Multistage-Active Starting Points for Next-Generation Antimalarials” (ACS Infect Dis, 2020)
